Compound activity deposited in PubChem by National Center for Advancing Translational Sciences (NCATS).
HT1080 IDH1KD tx = toxicity to HT-1080 IDH1 knockdown cells (counter line); HT-1080 IDH1 knockdown viability, ATP luminescence, 48 h; Potency, µM (series often up to 46.1 µM), inactives show at the top dose activity, negative = toxicity, actives largely listed as cytotoxic; 360,000 tested, 2% active;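 note: potency is the fitted concentration of half-maximal effect; 0% = DMSO wells and -100% = cell-free medium wells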
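CellTiter-Glo luminescence after 48 h compound exposure at 37 degrees C of IDH1-knockdown HT-1080 cells in 5% FBS RPMI. %Activity scaled between DMSO wells and cell-free media wells, with curves fitted and assigned curve classes.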
HT1080NT lethal = kills 2HG-producing HT-1080-NT fibrosarcoma cells. HT-1080-NT fibrosarcoma viability, CellTiter-Glo ATP luminescence, 48 h. 360,000 tested, 1.6% active. AID 686970. Potency, µM (series often up to 46.1 µM), for the others: at the top dose activity, negative = less viability, actives largely listed as cytotoxic;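 note: NT is the 2HG producing partner of a matched IDH1 knockdown line; potency is the fitted concentration of half-maximal effect; 0% = DMSO-treated cells and -100% = media-only wells without cells; nearly all actives have a fitted effect of over 55% in size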
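750 cells/well, RPMI + 5% FBS; 2 h settle, compound pin-transfer, 48 h at 37 degrees C. CellTiter-Glo 10 min RT, luminescence. Normalized to DMSO and media-only wells.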
IL-1B inflam inh = inflammasome signaling inhibition, IL-1 beta readout; THP-1 LPS/ATP IL-1B secretion, AlphaLISA, 16 h; hits give low values; AID 743279; activity change, % at 57.5 µM; 360,000 tested, 4.7% active; in the data active = activity change below about -50%; inconclusive = mostly about -30% to -49%
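THP-1 cells pretreated 1 hr with compounds (up to 57.5 uM final), then stimulated with LPS (250 ng/mL final) plus ATP (1.25 mM final); secreted IL-1B measured by AlphaLISA after 16 hr, decreased signal indicating inhibition.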
KB-V1 MDR tox = kills drug-selected multidrug resistant KB-V1 cells; 400,000 tested, 3.4% active; Potency, µM (doses to about 46.1 µM), usual class: cytotoxic; KB-V1 MDR cells viability, CellTiter-Glo, 72 h; note: potency is the fitted concentration of half-maximal effect; nearly all actives have a fitted effect of over 60% in size
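Compound-treated KB-V1 multidrug-resistant cells, 72 h, 37 degrees C; viability by CellTiter-Glo. Fitted qHTS curves give the values.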
KB-3-1 cytotox = kills parental KB-3-1 adenocarcinoma cells; KB-3-1 viability, CellTiter-Glo ATP luminescence, 72 h; AID 1347075; 400,000 tested, 1.4% active; Potency, µM (titrated, usually from 46.1 µM), most hits filed as cytotoxic; note: potency is the fitted concentration of half-maximal effect; nearly all actives have a fitted effect of over 60% in size
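Multi-concentration cytotoxicity screen in KB-3-1 cells grown in DMEM lacking phenol red with 10% FBS. After 72 h at 37 °C with compound, ATP-dependent luminescence was recorded.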
The depositor's hits bear a star; i = inactive; ? = inconclusive; . = no result given; ! = not active in a repeat; [ ] = another dose, or the depositor's remark. In the library only some 8.8% were active in any assay of this set; here they are far more common. Unless noted, calls come from the whole dose curve; as a rule, active = well fitted curve in the direction sought with a large enough effect; inconclusive = small, poorly fitted or top-dose-only effect, or another doubt; inactive = no such curve, though single readings can be large; an effect the other way counts as inactive or inconclusive. Unless noted, % is set by controls: 0 for no effect and ±100 for the full control effect.

SMILES	HT1080 IDH1KD tx	HT1080NT lethal	IL-1B inflam inh	KB-V1 MDR tox	KB-3-1 cytotox
CN(CC(=O)Nc1ccc(Cl)cc1)C(=O)c1cccc(S(=O)(=O)N2CCN(Cc3ccccc3)CC2)c1	-24%	-2%	?	?	16µM*
COc1ccc(-c2cn[nH]c2-c2ccc(OCc3ccccc3)cc2O)cc1OC	13µM*	?	-101*	?	?
COc1cc(/C=C/C(=O)c2c(O)ccc3c(C)cc(=O)oc23)ccc1O	?	?	-80*	?	?
CC(OC(=O)c1cccc(S(=O)(=O)Nc2cccc(C(F)(F)F)c2)c1)C(=O)Nc1ccc2c(c1)OCCO2 (stereo not drawn)	-9%	-15%	-4	15µM*	?
O=c1[nH]c2ccc(Cl)cc2c(-c2ccccc2)c1N1CCOCC1	0%	-2%	0	i	i
Cc1ccccc1OCCSCc1nc2ccccc2[nH]1	-21%	-17%	7	?	?
c1ccc(COc2cccc(-c3cc4nc(NCCOc5ccccc5)ccn4n3)c2)cc1	?	?	-30	i	i
COCOc1cc(O)c(C(=O)/C=C/c2ccccc2)c(OCOC)c1	?	?	-103*	i	i
CCOc1ccc(C(=O)OCC(=O)Nc2cccnc2Cl)cc1OCC	-7%	4%	19	18µM*	i
ClC1=CN(C2=NCCC2)CC1	4%	15%	13	i	i
COC(=O)c1c(NC(=O)C2c3ccccc3Oc3ccccc32)sc(C)c1C	-7%[9.24 µM]	1%	-1	?	i
Cc1ccccc1CN1CCN(c2ccc(S(=O)(=O)N3CCCC3)cn2)CC1	5%	5%	-1	9.2µM*	?
S=C(NCCOCCOCCNC(=S)Nc1ccccc1)Nc1ccccc1	-12%	-14%	0	i	i
COc1ccc(Cl)cc1C(=O)NCC(c1ccco1)N1CCCC1 (stereo not drawn)	7%	1%	14	9.2µM*	i
CCC(C)Sc1cccc(-c2nc3ccc(C)cn3c2NC2CCCCC2)c1 (stereo not drawn)	-13%	-16%	-77*!	?	i
CC(C)Oc1ccc(C(=O)Nc2ccc(S(=O)(=O)N3CCN(C)CC3)cc2)cc1	-13%	-7%	27	i	i
Cc1sc2nc3c(C(=O)N4CCCC4)cc(C(=O)c4ccccc4O)cn3c(=O)c2c1C	10%	4%	?	?	?
CNC(=O)CC12CC3CC(CC(C3)C1)C2	4%	2%	5	i	i
Cc1ccc(-n2c(SCC(=O)c3c(N)n(C)c(=O)n(C)c3=O)nc3sc4c(c3c2=O)CCCC4)c(C)c1	0%	-8%	i	21µM*	?
Cc1ccc(NC(NC(=O)Cc2ccccc2)C(Cl)(Cl)Cl)cc1 (stereo not drawn)	9%	4%	0	15µM*	?
Cc1ccc(-c2csc(NCCn3c(-c4ccncc4)nc4cc(C(F)(F)F)ccc43)n2)cc1	1%	-2%	?	i	?
Cc1ccc(C(=O)Nc2ccc(S(=O)(=O)NCc3ccco3)cc2)cc1	?	?	10	?	i
Cc1cccn2c(=O)c3cc(C#N)c(=NC(=O)c4ccccc4)n(Cc4ccco4)c3nc12	7%	-2%	-76*!	?	i
O=C(Nc1ccccc1)Nc1ccc2ncoc2c1	0%	2%	-63*	i	i
CN(Cc1nc(-c2ccncc2)no1)S(=O)(=O)c1ccc(Cl)cc1	-12%	3%	7	15µM*	i
SMILES	HT1080 IDH1KD tx	HT1080NT lethal	IL-1B inflam inh	KB-V1 MDR tox	KB-3-1 cytotox
Fc1ccc(CSc2nc3ccccc3[nH]2)cc1	?	-30%	-63*	i	i
Oc1ccc(C[C@H]2CNCCN2CCCCC2CCCCC2)cc1	23µM*	23µM*	?	?	?
C=CCOc1ccc(CN(C)C(=O)CNC(=O)c2ccc(-c3ccccc3)cc2)cc1	?	-26%	-8	2.3µM*	4.6µM*
CN(Cc1cccnc1)C(=O)CNC(=O)c1ccc(Cl)cc1Cl	-6%	3%	0	i	i
CCCCn1c(=N)n(CC(=O)c2ccc(Br)s2)c2ccccc21	?	?	-98*	?	i
O=C(Nc1ccc(-c2ccccc2)cc1)c1ccccc1	-1%	6%	15	i	21µM*
Fc1ccc(CNC(=S)NC2CCCCC2)cc1	-13%	1%	8	i	i
COc1cccc(-c2nn(-c3ccc(C)cc3)cc2C(=O)N2CCc3cc(OC)c(OC)cc3C2)c1	21µM*	?	-6	23µM*	18µM*
Cc1cccc(NC(=O)c2nc[nH]c2C(=O)N[C@@H](CC(C)C)C(=O)OC(C)(C)C)c1	?	?	?	?	12µM*
O=C(Nc1ccc(Cl)cc1)c1ccc(-n2cccn2)c([N+](=O)[O-])c1	-28%	?	-21	15µM*	?
COc1cc(C(=O)Nc2ccc(NC(=O)c3ccccc3Cl)nc2)cc(OC)c1OC	-20%	-13%	-15	i	i
COc1ccccc1CCNC(=O)C(=O)NCC(c1cccnc1)N1CCN(c2ccccc2)CC1 (stereo not drawn)	.	.	.	i	?
CN(N)c1nc2ccccc2nc1C(F)(F)F	-6%	4%	-1	i	i
COCCn1c(SCC(=O)Nc2ccccc2)nnc1-c1ccoc1C	8%	1%	-15	i	i
O=C(Nc1ccc(N2CCN(C(=O)c3ccco3)CC2)c(Cl)c1)c1cccs1	-28%	?	-63*	23µM*	?
c1ccc(Nc2nc(N3CCNCC3)nc(N3CCOCC3)n2)cc1	-15%	-26%	-63*	?	i
CC(=O)Nc1ccc(-c2ccnc3c2CC(C(=O)NCCC(F)(F)F)O3)cc1 (stereo not drawn)	?	-37%	0	i	?
O=C(CSc1ncnc2sc3c(c12)CCCC3)NC1CCS(=O)(=O)C1 (stereo not drawn)	5%	3%	-7	9.2µM*	i
COc1ccc(NC(=O)c2ccccn2)cc1OC	-2%	?	7	i	i
O=C(Nc1ccc(Cl)c(C(F)(F)F)c1)C1Cc2c(-c3ccccc3)ccnc2O1 (stereo not drawn)	?	?	-1	i	i
Cc1ccc2c(c1)cc(CN(Cc1cccnc1)C(=O)NCc1ccccc1)c1nnnn12	2%	10%	-3	2.6µM*	?
Cc1cc2oc(=O)cc(CN3CCN(c4ccccc4)CC3)c2cc1Cl	3%	5%	26	i	i
Cc1ccc(S(=O)(=O)N2CCC(n3nnc4cc(C)ccc43)CC2)cc1	13%	4%	14	i	i
O=C(/C=C/c1ccc(S(=O)(=O)N2CCOCC2)cc1)NCc1ccc(Cl)cc1	-22%	-16%	-62*	i	i
Cc1nc(NCCc2ccccc2)c2oc3ccccc3c2n1	?	-16%	2	23µM*	?
CN(C)CC1CC/C(=C\c2ccc(O)cc2)C1=O (stereo not drawn)	5.2µM*	?	-113*	?	?
